Experimental data reported in PubChem BioAssay (NCATS).
Inconclusive results are not listed. Calls of active or inactive are those of the source. Calls follow the shape of the full dose curve; tested in HEK293 reporter line.

test: qHTS for Inhibitors of the Functional Ribonucleoprotein Complex (vRNP) of Lassa (LASV) Arenavirus: LASV Primary Screen - GLuc reporter signal (AID 1347082); details: LASV minigenome vRNP, Gaussia luciferase reporter; series mostly up to 57.5 µM; activity change, negative = inhibition: at the top concentration; also: nearly all actives have a fitted effect of over 60% in size
% is scaled to controls: 0 for no effect and ±100 for the full control effect; potency is read from the fitted curve at half-maximal effect.

Row | Compound | activity change, negative = inhibition | Potency
1 | N=c1ccn2c(n1)O[C@H]1[C@H](O)[C@@H](CO)O[C@H]12 | -1.2% (inactive) | 
2 | N[C@@]1(C(=O)O)CS(=O)(=O)[C@H]2[C@H](C(=O)O)[C@H]21 | -22% (inactive) | 
3 | CN1N=C(N)c2cn([C@@H]3O[C@H](COP(=O)(O)O)[C@@H](O)[C@@H]3O)c3ncnc1c23 | -36.2% (inactive) | 
4 | O=C(O)CCCCCC(=O)NN=C1CCCC1 | 2.58% (inactive) | 
5 | O=C(Nc1ccc(Oc2ccnc3[nH]ccc23)c(F)c1)c1cccn(-c2ccc(F)cc2)c1=O | -5.32% (inactive) | 
6 | CN(C)C(=O)/N=N/C(=O)N(C)C | 0.417% (inactive) | 
7 | O=C1NC(O)CCN1[C@@H]1O[C@H](CO)[C@H](O)[C@H]1O (stereo partly drawn) | 1.25% (inactive) | 
8 | Cc1ccc2nc(NCCN)c3ncc(C)n3c2c1 |  | 17.2 µM (active)
9 | O=C1c2ccccc2-c2n[nH]c3cccc1c23 | -1.11% (inactive) | 
10 | CC(C)C(C)C=CC(C)C1CCC2C3=CC=C4CC(O)CCC4(C)C3CCC21C (stereo not drawn) |  | 27.3 µM (active)
11 | Cc1cc(Cl)ccc1OCCCC(=O)NO | 17.3% (inactive) | 
12 | CC1(C)CC(O)CC(C)(C)N1[O] | -11% (inactive) | 
13 | O=c1[nH]c2cc(Cl)c(Cl)cc2[nH]c1=O | -19.1% (inactive) | 
14 | Cn1cc(C[C@@H](N)C(=O)O)c2ccccc21 | 5.85% [at 24.7 µM] (inactive) | 
15 | CCN(CC)CCNC(=O)c1ccc2nc(-c3ccccc3)c(-c3ccc(CN4CCC(n5c(=O)[nH]c6ccccc65)CC4)cc3)nc2c1 |  | 34.3 µM (active)
16 | CC(C)c1cc(-c2n[nH]c(=O)n2-c2ccc3c(ccn3C)c2)c(O)cc1O |  | 0.385 µM (active)
17 | C=CCn1c(=O)c2c(nc(-c3ccc(S(=O)(=O)O)cc3)n2C)n(C)c1=O | 19.1% (inactive) | 
18 | O=c1[nH]c(=O)n([C@H]2C[C@@H](O)[C@@H](CO)O2)cc1C=CBr | -0.698% (inactive) | 
